About 83,000 compounds went through this panel and 20% of them were active in at least one assay; those are over-represented in the sample as a whole.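 Results are percent growth after 48 hours of single-concentration exposure. 100 means growth as in untreated cells, lower positive values show inhibition; negative values down to -100 show cell death.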 Unmarked numbers belong to inactive results. Calls of active or inactive are those of the source. The calls were made as follows: active = growth percent below 10; inactive = the rest.
How the values were obtained:
Test in all cases: NCI-60 one-dose screen, 48 h (100 = growth as untreated, 0 = no growth, -100 = all killed)
Details in all cases: 10 µM unless noted
HCT-15 colon = system: HCT-15 colon
HT29 colon = system: HT29 colon
SNB-75 CNS = system: SNB-75 CNS
SNB-19 CNS = system: SNB-19 CNS
U251 CNS = system: U251 CNS
PC-3 prostate = system: PC-3 prostate
SK-MEL-5 melanoma = system: SK-MEL-5 melanoma
UACC-62 melanoma = system: UACC-62 melanoma
LOX IMVI melanoma = system: LOX IMVI melanoma
SK-MEL-28 melanoma = system: SK-MEL-28 melanoma

Compound | growth (HCT-15 colon) | growth (HT29 colon) | growth (SNB-75 CNS) | growth (SNB-19 CNS) | growth (U251 CNS) | growth (PC-3 prostate) | growth (SK-MEL-5 melanoma) | growth (UACC-62 melanoma) | growth (LOX IMVI melanoma) | growth (SK-MEL-28 melanoma)
CC(C)N1CN2C(=S)NC3C2N(C1)C(=S)N3C (stereo unspecified) | 105% | 92.4% | 85.5% | 100% | 101% | 98% | 97.9% | 96.6% | 98.9% | 114%
C[C@H](NC(=O)[C@@H](C)N)[C@H](Oc1ccc2c(cnn2-c2ccc(F)cc2)c1)c1ccc2c(c1)OCCO2 | 34% | 2.47% (active) | 61.6% | 65.9% | 34.7% | 44% | -70% (active) | -22.3% (active) | -67.3% (active) | -66.7% (active)
COc1cccc([C@H]2c3[nH]c4ccccc4c3C[C@H]3C(=O)N(CCCCCCC(=O)NO)CC(=O)N23)c1 | 105% | 56.7% | 7.84% (active) | 68.4% | 61.5% | 42.5% | 49.8% | 36.8% | – | 43%
CCN(CC)c1nc(SCc2ccccc2Cl)ncc1C | 96.4% | 107% | 97.8% | 96.4% | 92.6% | 89.9% | 83.8% | 81.2% | – | 118%
COc1ccc(/C(C)=C(/c2ccc(OCCCN(C)C)cc2)c2ccc(OC(=O)Cc3ccccc3)cc2)cc1 | 54.6% | 7.51% (active) | 79% | 90% | 55.1% | 71.9% | 79.5% | 70.2% | – | 70.8%
CC[C@@H](C(=O)[C@@H](C)[C@@H](O)[C@H](C)[C@@H]1O[C@@H]([C@@H](CC)C(=O)NCCc2ccc(F)cc2)CC[C@@H]1C)C1O[C@]2(C=CC(=O)[C@]3(CC[C@@](C)([C@H]4CC[C@](O)(CC)[C@H](C)O4)O3)O2)[C@H](C)C[C@@H]1C (stereo partly specified) | 29.1% | 47.2% | 20.8% | 26.2% | 28.4% | 8.72% (active) | 24.6% | 26.7% | 52.8% | 58.2%
Nc1ncnc2c1N=C(c1ccc3c(c1)OCO3)CC(c1cccc(Nc3ccnc4cc(Cl)ccc34)c1)N2 (stereo unspecified) | 36.4% | 27.8% | 74.6% | 58.2% | 26.5% | 54.2% | 53.4% | 57% | – | 91.3%
CN([O-])c1nc(N(C)[O-])nc(N2CCOCC2)n1.CN([O-])c1nc(N(C)[OH2+])nc(N2CCOCC2)n1.[Fe+3] | 104% [100 µM] | 102% [100 µM] | 96.1% [100 µM] | 108% [100 µM] | 38.7% [100 µM] | 65.9% [100 µM] | 95.5% [100 µM] | 81.6% [100 µM] | – | -26.4% [100 µM] (active)
COc1cc(-c2nc(SCC(C)C)nc(Nc3cccc4ccccc34)c2C#N)cc(OC)c1OC | 74.3% | 89.9% | 94.3% | 106% | 59.1% | 57.1% | 95.5% | 86.5% | 103% | 110%
C=C(C)[C@@H]1CC[C@]2(C(=O)OC)CC[C@]3(C)[C@H](CC[C@@H]4[C@@]5(C)C/C(=C/NC(N)=S)C(=O)C(C)(C)[C@@H]5CC[C@]43C)[C@@H]12 | 92.8% | 71% | 118% | 97.1% | 90.7% | 67.6% | 87.1% | 87.4% | – | 98.9%
Cc1c(-c2nc3ccc(F)cc3c(=O)[nH]2)c2ccccc2n1C | 22.9% | 10.7% | -7.98% (active) | 29.2% | 27.6% | 47.1% | 36.2% | 19.6% | – | 52%
COc1ccc(CC(C#N)c2cc3ccccc3[nH]2)cc1 (stereo unspecified) | 91.5% | 96.5% | 78.2% | 92.8% | 89.3% | 75.6% | 91.6% | 75% | 92% | 95%
CCCCOC(=O)OCc1cc(=O)c(O)co1 | 106% | 101% | 91.5% | 99% | 99.5% | 99.6% | 104% | 99.4% | 99.9% | 107%
O=C1N[C@@H]2NC(=[N+]3CCOCC3)N[C@@H]2N1 | 104% | 110% | 94.5% | 96% | 97.2% | 106% | 101% | 90.1% | – | 101%
O=C1/C(=C/c2cccs2)SC(=S)N1CCCN1CCOCC1 | 83.6% | 103% | 99% | 92.5% | 94.8% | 75.5% | 95.3% | 79.1% | – | 95.8%
O=C(CSc1nc2ccc([N+](=O)[O-])cc2[nH]1)Nc1cccc(C(F)(F)F)c1 | 23.5% | 11.3% | 25.5% | 15.2% | 16.4% | 9.66% (active) | -1.54% (active) | 6.34% (active) | – | 22.2%
Nc1c(C(=O)Nc2ccncc2)sc2nc3c(cc12)CCCCCC3 | 63.5% | 41.9% | 84.2% | 84.1% | 76.2% | 90.3% | 56.8% | 89.6% | 84.8% | 88.6%
CCOC(=O)c1c(C)c2c(n1C)CSc1cc(C(=O)c3ccccc3)c(=O)[nH]c1-2 | 105% [100 µM] | 108% [100 µM] | 89.5% [100 µM] | 102% [100 µM] | 97.8% [100 µM] | 82.5% [100 µM] | 85.8% [100 µM] | 78.5% [100 µM] | – | 105% [100 µM]
CN1C(=O)/C(=C/c2ccc(C(=O)Nc3ncc(Cc4ccc(Cl)cc4)s3)cc2)SC1=S | 21.7% | 20.2% | 52.1% | 69.3% | 61.7% | 55.1% | 26.2% | 21.4% | – | 60.2%
Nc1nc(=S)c2ncn(C3OC(COP(=O)(O)O)C(O)C3O)c2[nH]1 (stereo unspecified) | 9.49% (active) | 7.19% (active) | 47.8% | 96.1% | 47.3% | 29.1% | 69.5% | 14% | – | 73.5%
CCCCCCCCCCCCCCCCCCOc1ccccc1CC(=O)OCC[N+]1(C)CCCC1 | 68.1% | 12.4% | 7.26% (active) | 31.1% | 7.62% (active) | 21.8% | 1.15% (active) | 23.3% | – | 49.7%
c1cc2[nH]ncc2cc1-c1nc2ccc3[nH]ncc3c2c2c1CCCC2 | 7.1% (active) | 4.84% (active) | -3.31% (active) | 24.3% | 15.7% | 23.1% | -56.1% (active) | 1.74% (active) | – | -0.43% (active)
N#Cc1cccc(-c2c(-c3ccc4ccccc4c3)oc3ccccc3c2=O)c1 | 33.9% | 10.9% | 51.1% | 53.7% | 45.6% | 34.1% | 31% | 33.9% | – | 58%
CC(=O)Cc1nsc(NC(=O)c2cc(-c3cc(Cl)cc(Cl)c3)oc2C)n1 | 99.4% | 102% | 84.1% | 101% | 93.2% | 93.7% | 99.9% | 88.7% | 97% | 103%
N#C/C(=C\c1ccc(Br)cc1)n1nnc2ccc(F)cc21 | -18.2% (active) | 3.64% (active) | 0.279% (active) | 19.5% | 1.71% (active) | 7.5% (active) | 6.12% (active) | -54.7% (active) | – | -5.29% (active)
Cc1ccc(/C=C2\CN(C(=O)OC(C)(C)C)C/C(=C\c3ccc(C)cc3)C2=O)cc1 | 1.94% (active) | -49.9% (active) | 79.7% | 71.4% | 12.4% | 29.9% | 78.9% | 56.5% | – | 87.3%
O=C1c2c(c3c4ccccc4[nH]c3c3ccc4ccccc4c23)C(=O)N1CCN1CCCCC1 | 25% | 11.8% | 52.6% | 42.4% | 10.8% | 53.3% | 55.4% | 42.8% | – | 98.1%
COc1cc(-c2cc(-c3ccc(N(C)C)cc3)nc(N3CCC(O)CC3)c2C#N)cc(OC)c1OC | -41.1% (active) | 2.08% (active) | -17.2% (active) | 30.2% | 12.9% | 12.7% | -99% (active) | -26.8% (active) | -0.767% (active) | -28.7% (active)

Source: PubChem BioAssay (NCI)
